Sampled rows, rich in hits. Any-hit rate of the full collection: about 3.5%.
mHTT-CaM PPI inh = mHTT-calmodulin interaction abrogation; P42858; AlphaScreen His-mHTT/GST-CaM binding, luminescence; inhibition, % at 15 µM; actives 3.6% (n = 190,000); AID 1671202;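 further: 0% = both proteins with DMSO and 100% = one protein alone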
Pf apPOL block = Pf-apPOL DNA polymerase inhibition; inhibition, % at 10 µM; Recombinant Pf-apPOL, molecular beacon fluorescence, 1.5 h; actives 0.25% (n = 210,000)
Starred values were filed as active, the others as inactive; ! = repeats disagree. No stated cut-off is given here; in the data, active means inhibition above about 50%; inactive means the rest.

Screening CCCN1CC=C2C(C#N)=C(N)C(C#N)(C#N)C3(C(=O)Nc4ccccc43)C2C1 (stereo unspecified) returned mHTT-CaM PPI inh 9 and Pf apPOL block -5.
CC1=NN(C(=O)c2ccc(Cl)cc2)C(O)(c2ccc(Cl)cc2)C1 (stereo unspecified) was read as mHTT-CaM PPI inh 67* and Pf apPOL block 2.
For CCC(=O)N1CCN(C(C(=O)N2CCSCC2)C2CCCC2)CC1 (stereo unspecified) the results were mHTT-CaM PPI inh 2 and Pf apPOL block -1.
Screening Cc1ccc(CCNC(=O)c2c[nH]n3c(=O)c(Cc4ccccc4F)c(C)nc23)cc1 returned mHTT-CaM PPI inh 31 and Pf apPOL block -15.
For CC(=O)N1CCC2(CC1)N=C(c1ccccc1)CC(c1cc(Cl)ccc1O)N2 (stereo unspecified) the results were mHTT-CaM PPI inh 65* and Pf apPOL block 1.
O=C(Nc1nnc(-c2ccno2)o1)c1cccs1 was read as mHTT-CaM PPI inh 82* and Pf apPOL block 30.
CC(=O)NCC(=O)NC1(C(=O)NC2CCCC2)CCCCC1 was read as mHTT-CaM PPI inh 1 and Pf apPOL block -5.
Screening O=[N+]([O-])c1ccc(O)c(C2Oc3ccccc3C3CC(c4cccs4)=NN32)c1 (stereo unspecified) returned mHTT-CaM PPI inh 62* and Pf apPOL block 3.
For Cc1ccnc(N2CCC(C(=O)NCc3ccc(CN4CCCCCC4)o3)CC2)n1 the results were mHTT-CaM PPI inh -6 and Pf apPOL block 9.
For CCOc1ccc(-c2n[nH]c(C)c2Oc2ccc(F)cc2)c(O)c1 the results were mHTT-CaM PPI inh 26 and Pf apPOL block -1.
For COc1ccc(-c2cnc(SCC(=O)Nc3nccs3)n2CC(C)C)cc1 the results were mHTT-CaM PPI inh 29 and Pf apPOL block 1.
For N#Cc1sc2nc3c(c(-c4cccs4)c2c1N)CCCC3 the results were mHTT-CaM PPI inh -17 and Pf apPOL block -4.
Screening COc1ccc(OC)c(CNC(=O)CN2N=C(c3ccc(Cl)cc3)CCC2=O)c1 returned mHTT-CaM PPI inh 34 and Pf apPOL block -11.
Screening O=S(=O)(N=S1CCC2(C1)OCCO2)c1cc(C(F)(F)F)cc(C(F)(F)F)c1 (stereo unspecified) returned Pf apPOL block -5.
For O=[N+]([O-])c1cc(C=Nc2c(-c3ccco3)nc3ccccn23)c(Cl)cc1Cl the results were mHTT-CaM PPI inh 23 and Pf apPOL block 6.
Cc1ccc(-c2nc(=O)[nH]c3ccccc23)cc1 was read as mHTT-CaM PPI inh 2 and Pf apPOL block -9.
`COc1cc(C)c(C)cc1S(=O)(=O)NCCc1csc(-c2ccc(F)cc2)n1` gave mHTT-CaM PPI inh 53* and Pf apPOL block -9.
For N#CC1=C(O)NC(=O)C([n+]2ccccc2)C1c1ccccc1I (stereo unspecified) the results were mHTT-CaM PPI inh 34 and Pf apPOL block 7.
`OC(CN1CCNCC1)Cn1c2ccccc2c2cc(Br)ccc21` (stereo unspecified) gave mHTT-CaM PPI inh 51* and Pf apPOL block -2.
Cc1ccc(-c2nc(C(=O)NC3CCN(Cc4ccccc4)CC3)cs2)n1C was read as mHTT-CaM PPI inh 75* and Pf apPOL block -3.
For O=[N+]([O-])c1ccc(C2Nc3c(cccc3[N+](=O)[O-])C3C=CCC32)cc1 (stereo unspecified) the results were mHTT-CaM PPI inh 11 and Pf apPOL block 1.
For COCCNc1nc(SCC(=O)Nc2cccc(C(F)(F)F)c2)nc2ccccc12 the results were mHTT-CaM PPI inh 67* and Pf apPOL block -2.
For CC1c2cccn2CCN1C(=O)Nc1cccc(C(F)(F)F)c1 (stereo unspecified) the results were mHTT-CaM PPI inh 21 and Pf apPOL block -3.
For Cc1nn(Cc2ccccc2)c(C)c1NC(=O)CCC(=O)O the results were mHTT-CaM PPI inh -3 and Pf apPOL block 1.
O=C(CC1CCN(C(=O)C2CCCCC2)CC1)NCCc1c[nH]c2ccc(Cl)cc12 was read as mHTT-CaM PPI inh 100* and Pf apPOL block -3.
Cc1nn(-c2ccccc2)c(N2CCOCC2)c1[N+](=O)[O-] was read as Pf apPOL block -4.
O=C(Nc1ccc([N+](=O)[O-])cc1)C1C(c2ccccc2)C1(Cl)Cl (stereo unspecified) was read as mHTT-CaM PPI inh 94* and Pf apPOL block -8.
For O=[N+]([O-])C1=C(Nc2ccc(Cl)c(Cl)c2)CS(=O)(=O)C1 the results were mHTT-CaM PPI inh 75* and Pf apPOL block -3.
CCC1(C)Cc2c(sc3c2c(=O)n(C)c2nnc(SCCc4ccccc4)n32)CO1 (stereo unspecified) was read as mHTT-CaM PPI inh -3 and Pf apPOL block -3.
For O=S1(=O)N[C@@H](c2ccccc2)COc2cc(Br)ccc21 the results were mHTT-CaM PPI inh -13 and Pf apPOL block -3.
For CC(=O)c1c(C(C)=O)c(C)n(-c2cc(Br)ccc2O)c1C the results were mHTT-CaM PPI inh 24 and Pf apPOL block -1.
Screening COCCCNC(=O)c1ccc(C(C)C)cc1 returned mHTT-CaM PPI inh -3 and Pf apPOL block -3.
`CCOc1ccc(CN2CCN(c3ccccc3OCC)CC2)cc1` gave mHTT-CaM PPI inh 2 and Pf apPOL block 0.

High-throughput results deposited in PubChem by University of Kansas High Throughput Screening Laboratory.
